We go through seven compounds from PubChem BioAssay (NCATS).

Records with an inconclusive call do not appear. Values without a mark were called inactive. Calls of active or inactive are those of the source. Unless noted, calls follow the shape of the dose curve; as a rule, active = well fitted inhibition curve with a large enough effect; inconclusive = small, poorly fitted or top-dose-only effect; inactive = flat fitted curve, though single readings scatter.

Test [1] can be described thus: S16 Schwann cell PMP22 intronic element beta-lactamase assay (AID 624044; calls by dose curve; also: nearly all actives have a fitted effect of over 15% in size). Particulars: S16 rat Schwann cells, PMP22 element beta-lactamase FRET, 24 h; ratio activity, negative = inhibition: at 38.3 µM (top of the series). The essentials:
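Beta-lactamase reporter under a PMP22 intronic regulatory element in stable S16 rat Schwann cells; 24 h compound exposure. 460 nm blue signal normalized between DMSO (0%) and potassium clavulanate, with 535 nm FRET tracking viability; curves classed by r2 and response.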

For test [2], the system named is AA1029. Put plainly: qHTS profiling for inhibitors of Plasmodium falciparum proliferation (AID 504749). Also: nearly all actives have a fitted effect of over 60% in size. Also: potency is read from the fitted curve at half-maximal effect. As to conditions: P. falciparum in erythrocytes, SYBR Green DNA, 72 h; series mostly up to 28.7 µM. The essentials: (§1)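 SYBR Green fluorescence of parasite DNA, read after lysis and overnight dark incubation, measured growth over 72 h in erythrocyte culture at 0.3% parasitemia and 2.5% hematocrit. Data normalised to DMSO and 0.29 uM artemisinin, with plate-drift correction.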
A general note: In qHTS, concentration-response curves come from the screen itself.

Test [3] relates to AS120. Described as above. Particulars: P. falciparum in erythrocytes, SYBR Green DNA, 72 h; series mostly up to 28.7 µM. The essentials:
as §1

Test [4] relates to ATS189. The test is described as above. Particulars: P. falciparum in erythrocytes, SYBR Green DNA, 72 h; series mostly up to 28.7 µM. The essentials:
as §1

The test system of test [5] is C2A. The description is as above. Particulars: P. falciparum in erythrocytes, SYBR Green DNA, 72 h; series mostly up to 28.7 µM. The essentials: as §1
Test [6] relates to CP194. The description is as above. As to conditions: P. falciparum in erythrocytes, SYBR Green DNA, 72 h; series mostly up to 28.7 µM. The essentials:
as §1

The subject of test [7] is CP201. Described as above. Particulars: P. falciparum in erythrocytes, SYBR Green DNA, 72 h; series mostly up to 28.7 µM. The essentials: as §1
Test [8] relates to CP203. Described as above. Particulars: P. falciparum in erythrocytes, SYBR Green DNA, 72 h; series mostly up to 28.7 µM. The essentials:
as §1

Test [9] deals with CP217. Described as above. Particulars: P. falciparum in erythrocytes, SYBR Green DNA, 72 h; series mostly up to 28.7 µM. The essentials: as §1
The subject of test [10] is CP250. The description is as above. Particulars: P. falciparum in erythrocytes, SYBR Green DNA, 72 h; series mostly up to 28.7 µM. The essentials: as §1
For test [11], the system named is CP256. The description is as above. As to conditions: P. falciparum in erythrocytes, SYBR Green DNA, 72 h; series mostly up to 28.7 µM. The essentials: as §1
Test [12] has as its system CP268. Described as above. As to conditions: P. falciparum in erythrocytes, SYBR Green DNA, 72 h; series mostly up to 28.7 µM. The essentials: as §1
The test system of test [13] is CP297. The test is described as above. Particulars: P. falciparum in erythrocytes, SYBR Green DNA, 72 h; series mostly up to 28.7 µM. The essentials:
as §1

Test [14] has as its system CP305. Described as above. Particulars: P. falciparum in erythrocytes, SYBR Green DNA, 72 h; series mostly up to 28.7 µM. The essentials: as §1
The test system of test [15] is CP325. The test is described as above. As to conditions: P. falciparum in erythrocytes, SYBR Green DNA, 72 h; series mostly up to 28.7 µM. The essentials: as §1
For test [16], the system named is HB3. The description is as above. Particulars: P. falciparum in erythrocytes, SYBR Green DNA, 72 h; series mostly up to 28.7 µM. The essentials: as §1
The test system of test [17] is PC49. The test is described as above. Particulars: P. falciparum in erythrocytes, SYBR Green DNA, 72 h; series mostly up to 28.7 µM. The essentials:
as §1

For test [18], the system named is TAB109. The description is as above. As to conditions: P. falciparum in erythrocytes, SYBR Green DNA, 72 h; series mostly up to 28.7 µM. The essentials:
as §1

Test [19] relates to CP237. Described as above. Particulars: P. falciparum in erythrocytes, SYBR Green DNA, 72 h; series mostly up to 28.7 µM. The essentials: as §1
The subject of test [20] is PC15. The description is as above. Particulars: P. falciparum in erythrocytes, SYBR Green DNA, 72 h; series mostly up to 28.7 µM. The essentials:
as §1

For `C[C@]12CC[C@@H]3c4ccc(O)cc4CC[C@H]3[C@@H]1CCC2OC(=O)CCC1CCCC1` (some centres not stated), the Potency result in test [1], in [2], in test [3], in test [4], in test [5] and in test [6] was “inactive” throughout. Also, the Potency result in [7], in [8], in [9], in test [10], in test [11] and in test [12] was “inactive” in each case. The Potency entry in test [13], in [14], in test [15], in test [16], in test [17] and in test [18] was “inactive” in each case.

Regarding `C[C@H](CN1c2ccccc2Sc2cccnc21)N(C)C`, the Potency result in [1], in test [16] and in test [17] was “inactive” each time. The Potency was 7.94 µM (active) in test [2]; 11.2 µM (active) in [3]; 5.01 µM (active) in test [4]; 13.5 µM (active) in test [8]; 2 µM (active) in test [19]; 15.1 µM (active) in [13]. Also, in test [18], the Potency is 7.08 µM (active).

Turning to `CC1=C(c2ccc(NN=C(C#N)C#N)cc2)NNC(=O)C1`, the Potency result in [1], in test [2], in [3], in [4], in [5] and in test [6] was “inactive” in each case. For the same compound, the Potency entry in [7], in test [8], in test [9], in test [19], in [10] and in test [11] was “inactive” each time. Besides, the Potency entry in test [12], in [13], in test [14], in test [15], in [16] and in test [20] was “inactive” throughout. In addition, the Potency entry in test [17] and in [18] was “inactive” each time.

`CC(C)(C)NC[C@H](O)CSc1nc(-c2ccc(C(N)=O)s2)cs1`: the Potency result in [1], in test [2], in [3], in [4], in test [5] and in [6] was “inactive” in each case. For the same compound, the Potency result in [7], in test [8], in [9], in [19], in test [10] and in test [11] was “inactive” in each case. Moreover, the Potency entry in test [12], in test [13], in test [14], in [15], in test [16] and in [20] was “inactive” each time. For the same compound, the Potency entry in test [17] and in [18] was “inactive” in each case.

With `C#C[C@]1(O)CC[C@H]2[C@H]3[C@H](CC[C@@]21C)C1=C(CC(=O)CC1)C[C@@H]3C`, the Potency result in test [2], in test [3], in [4], in test [5], in test [6] and in [7] was “inactive” throughout. The Potency entry in test [8], in test [9], in test [19], in [10], in test [11] and in test [12] was “inactive” in each case. In addition, the Potency entry in test [13], in test [14], in [15], in test [16], in test [20] and in test [17] was “inactive” in each case. Further, in test [18], the Potency result was “inactive”.

In the case of `C/C=C1/NN(CCCN2CCN(c3cccc(Cl)c3)CC2)C(=O)N1CCOc1ccccc1`, the Potency result in [1], in test [2], in test [3], in test [4], in [5] and in test [6] was “inactive” each time. Further, the Potency entry in test [7], in [9], in [10], in test [11], in test [12] and in test [14] was “inactive” each time. In addition, the Potency result in test [15], in test [16], in test [20], in test [17] and in test [18] was “inactive” each time.

Regarding `CC1=C[C@@H](O)CC(C)(C)[C@@H]1/C=C/C(C)=C/C=C/C(C)=C/C=C/C=C(C)/C=C/C=C(C)/C=C/C1=C(C)C[C@H](O)CC1(C)C`, the Potency result in test [1], in [4], in [6], in [7], in test [8] and in test [10] was “inactive” each time. The Potency result in test [11], in [12], in test [14], in test [15] and in [18] was “inactive” throughout. The Potency in test [16] was 11.2 µM (active); in test [17], 10 µM (active).
